{"source": "ChEMBL document CHEMBL4513141", "about": "“CO-ADD screening of NIH (USA) - Clinical Collection” (2021)", "note": "Potency and affinity values are given separately.", "data": [{"system": "Klebsiella pneumoniae", "conditions": "Concentration 20 uM; ASSAY_TEST Inhibition of Bacterial Growth; detection method Absorption (OD600); MEDIA CAMHB; plate type 384well; NBS; CORNING #3640; time 18 hr", "units": {"Inhibition": "%"}, "values": [{"smiles": "CC[C@@H]1/C=C/C=C/C[C@H](C)[C@@H](O)[C@](C)(O)C(=O)[C@H](C)[C@@H](O)[C@H](C)C(=O)[C@H](C)[C@@H](O)[C@H](C)/C=C/C(=O)O[C@H]2[C@@H](C)[C@@H](CC1)O[C@@]1(CC[C@@H](C)[C@@H](C[C@H](C)O)O1)[C@@H]2C", "Inhibition": 17.55}, {"smiles": "CCOC(=O)c1ncn2c1CN(C)C(=O)c1cc(F)ccc1-2", "note": "[FLUMAZENIL]", "Inhibition": -2}, {"smiles": "Br.Br.CN1CC[C@]2(c3cccc(O)c3)Cc3nc4ccccc4cc3C[C@H]2C1.O", "Inhibition": 12.17}, {"smiles": "C[C@H](CCC(=O)O)[C@H]1CC[C@H]2[C@@H]3C(=O)C[C@@H]4CC(=O)CC[C@]4(C)[C@H]3CC(=O)[C@]12C", "note": "[DEHYDROCHOLIC ACID]", "Inhibition": 5.88}, {"smiles": "CC1CCC[C@H](O)CCCCCc2cc(O)cc(O)c2C(=O)O1", "note": "(some centres undefined)", "Inhibition": 3.64}, {"smiles": "CC(NC(C)(C)C)C(=O)c1cccc(Cl)c1.Cl", "note": "(centres undefined) [BUPROPION HYDROCHLORIDE]", "Inhibition": 2.52}, {"smiles": "NS(=O)(=O)c1cc(C2(O)NC(=O)c3ccccc32)ccc1Cl", "note": "(centres undefined) [CHLORTHALIDONE]", "Inhibition": 4.57}, {"smiles": "N=C(NCc1ccc(Cl)cc1)SCCCc1c[nH]cn1", "note": "[CLOBENPROPIT]", "Inhibition": 6.85}, {"smiles": "CC(C(=O)O)c1ccc(-c2ccccc2)c(F)c1", "note": "(centres undefined) [FLURBIPROFEN]", "Inhibition": 4.59}, {"smiles": "CC(C)[C@]12O[C@H]1[C@@H]1O[C@]13[C@]1(O[C@H]1C[C@H]1C4=C(CC[C@@]13C)C(=O)OC4)[C@@H]2O", "note": "[TRIPTOLIDE]", "Inhibition": 7.24}, {"smiles": "Cl.Cl.OCCN1CCN(CCCN2c3ccccc3Sc3ccc(C(F)(F)F)cc32)CC1", "note": "[FLUPHENAZINE HYDROCHLORIDE]", "Inhibition": 7.98}, {"smiles": "CCC(COC(=O)c1cc(OC)c(OC)c(OC)c1)(c1ccccc1)N(C)C.O=C(O)/C=C\\C(=O)O", "note": "(centres undefined)", "Inhibition": 22.71}, {"smiles": "CC(C)C(=O)Nc1ccc([N+](=O)[O-])c(C(F)(F)F)c1", "note": "[FLUTAMIDE]", "Inhibition": 13.37}, {"smiles": "Cl.NCC(O)c1ccc(O)c(O)c1", "note": "(centres undefined)", "Inhibition": 15.27}, {"smiles": "Cl.O=C1c2cccc3c2[C@H](CCC3)CN1[C@@H]1CN2CCC1CC2", "note": "[PALONOSETRON HYDROCHLORIDE]", "Inhibition": 8.73}, {"smiles": "COC(=O)N1CCN(C(=O)Cc2ccc(Cl)c(Cl)c2)C(CN2CCCC2)C1.O=C(O)/C=C/C(=O)O", "note": "(centres undefined)", "Inhibition": 6.19}, {"smiles": "CNCCC(Oc1ccc(C(F)(F)F)cc1)c1ccccc1.Cl", "note": "(centres undefined) [FLUOXETINE HYDROCHLORIDE]", "Inhibition": 3.44}, {"smiles": "CC(C)CC(N(C)C)C1(c2ccc(Cl)cc2)CCC1", "note": "(centres undefined) [SIBUTRAMINE]", "Inhibition": 10.19}, {"smiles": "CC[C@]1(O)CC[C@H]2[C@@H]3CCC4=CCCC[C@@H]4[C@H]3CC[C@@]21C", "note": "[ETHYLESTRENOL]", "Inhibition": 4.45}, {"smiles": "CCC1(c2ccc(N)cc2)CCC(=O)NC1=O", "note": "(centres undefined) [AMINOGLUTETHIMIDE]", "Inhibition": 3.02}, {"smiles": "Cl.N=C(N)NC(=O)c1nc(Cl)c(N)nc1N.O.O", "note": "[AMILORIDE HYDROCHLORIDE]", "Inhibition": 12.19}]}, {"system": "Candida albicans", "conditions": "20 µM", "units": {"Inhibition": "%"}, "values": [{"smiles": "CN/C(=N\\CCSCc1nc[nH]c1C)NC#N", "note": "[CIMETIDINE]", "Inhibition": 3.16}, {"smiles": "CN1CCN(C2=Nc3cc(Cl)ccc3Nc3ccccc32)CC1", "note": "[CLOZAPINE]", "Inhibition": 0.59}, {"smiles": "O=C(O)CCCc1ccc(N(CCCl)CCCl)cc1", "note": "[CHLORAMBUCIL]", "Inhibition": 2.65}, {"smiles": "C[C@]12CCC(=O)C[C@@H]1CC[C@@H]1[C@@H]2CC[C@@]2(C)[C@H]1CC[C@]2(C)O", "note": "[MESTANOLONE]", "Inhibition": 11.7}, {"smiles": "CCOC(=O)C1(c2ccccc2)CCN(CCC(C#N)(c2ccccc2)c2ccccc2)CC1.Cl", "note": "[DIPHENOXYLATE HYDROCHLORIDE]", "Inhibition": 4.81}, {"smiles": "NC(=O)OCCCc1ccccc1", "note": "[PHENPROBAMATE]", "Inhibition": 3.16}, {"smiles": "CC(=O)CC(c1ccccc1)c1c([O-])c2ccccc2oc1=O.[Na+]", "note": "(centres undefined) [WARFARIN SODIUM]", "Inhibition": 3.09}, {"smiles": "Cc1nnc2n1-c1ccc(Cl)cc1C(c1ccccc1)=NC2", "note": "[ALPRAZOLAM]", "Inhibition": 1.98}, {"smiles": "C[N+]1(C)CCC(OC(=O)C(O)(c2ccccc2)C2CCCC2)C1.[Br-]", "note": "(centres undefined) [GLYCOPYRRONIUM BROMIDE]", "Inhibition": 3.65}, {"smiles": "CCOC(=O)c1cncn1[C@H](C)c1ccccc1", "note": "[ETOMIDATE]", "Inhibition": 0.03}, {"smiles": "Nc1nc(F)nc2c1ncn2[C@@H]1O[C@H](CO)[C@@H](O)[C@@H]1O", "note": "[FLUDARABINE]", "Inhibition": 0.49}, {"smiles": "C[C@]12CCC(=O)C=C1CC[C@@H]1[C@@H]2CC[C@@]2(C)[C@H]1CC[C@]2(C)O", "note": "[METHYLTESTOSTERONE]", "Inhibition": 4.22}, {"smiles": "CC[C@@H]1/C=C/C=C/C[C@H](C)[C@@H](O)[C@](C)(O)C(=O)[C@H](C)[C@@H](O)[C@H](C)C(=O)[C@H](C)[C@@H](O)[C@H](C)/C=C/C(=O)O[C@H]2[C@@H](C)[C@@H](CC1)O[C@@]1(CC[C@@H](C)[C@@H](C[C@H](C)O)O1)[C@@H]2C", "Inhibition": 5.45}, {"smiles": "CCOC(=O)c1ncn2c1CN(C)C(=O)c1cc(F)ccc1-2", "note": "[FLUMAZENIL]", "Inhibition": 0.3}, {"smiles": "Br.Br.CN1CC[C@]2(c3cccc(O)c3)Cc3nc4ccccc4cc3C[C@H]2C1.O", "Inhibition": 0.66}, {"smiles": "C[C@H](CCC(=O)O)[C@H]1CC[C@H]2[C@@H]3C(=O)C[C@@H]4CC(=O)CC[C@]4(C)[C@H]3CC(=O)[C@]12C", "note": "[DEHYDROCHOLIC ACID]", "Inhibition": 3.92}, {"smiles": "CC1CCC[C@H](O)CCCCCc2cc(O)cc(O)c2C(=O)O1", "note": "(some centres undefined)", "Inhibition": 2.99}, {"smiles": "CC(NC(C)(C)C)C(=O)c1cccc(Cl)c1.Cl", "note": "(centres undefined) [BUPROPION HYDROCHLORIDE]", "Inhibition": 4.99}, {"smiles": "NS(=O)(=O)c1cc(C2(O)NC(=O)c3ccccc32)ccc1Cl", "note": "(centres undefined) [CHLORTHALIDONE]", "Inhibition": 3.92}, {"smiles": "N=C(NCc1ccc(Cl)cc1)SCCCc1c[nH]cn1", "note": "[CLOBENPROPIT]", "Inhibition": 2.99}, {"smiles": "CC(C(=O)O)c1ccc(-c2ccccc2)c(F)c1", "note": "(centres undefined) [FLURBIPROFEN]", "Inhibition": 8.89}, {"smiles": "CC(C)[C@]12O[C@H]1[C@@H]1O[C@]13[C@]1(O[C@H]1C[C@H]1C4=C(CC[C@@]13C)C(=O)OC4)[C@@H]2O", "note": "[TRIPTOLIDE]", "Inhibition": 1.65}, {"smiles": "Cl.Cl.OCCN1CCN(CCCN2c3ccccc3Sc3ccc(C(F)(F)F)cc32)CC1", "note": "[FLUPHENAZINE HYDROCHLORIDE]", "Inhibition": 1.45}, {"smiles": "CCC(COC(=O)c1cc(OC)c(OC)c(OC)c1)(c1ccccc1)N(C)C.O=C(O)/C=C\\C(=O)O", "note": "(centres undefined)", "Inhibition": 3.77}, {"smiles": "CC(C)C(=O)Nc1ccc([N+](=O)[O-])c(C(F)(F)F)c1", "note": "[FLUTAMIDE]", "Inhibition": 3.45}, {"smiles": "Cl.NCC(O)c1ccc(O)c(O)c1", "note": "(centres undefined)", "Inhibition": 4.08}, {"smiles": "Cl.O=C1c2cccc3c2[C@H](CCC3)CN1[C@@H]1CN2CCC1CC2", "note": "[PALONOSETRON HYDROCHLORIDE]", "Inhibition": 2.55}, {"smiles": "COC(=O)N1CCN(C(=O)Cc2ccc(Cl)c(Cl)c2)C(CN2CCCC2)C1.O=C(O)/C=C/C(=O)O", "note": "(centres undefined)", "Inhibition": 2.42}, {"smiles": "CNCCC(Oc1ccc(C(F)(F)F)cc1)c1ccccc1.Cl", "note": "(centres undefined) [FLUOXETINE HYDROCHLORIDE]", "Inhibition": 1.79}, {"smiles": "CC(C)CC(N(C)C)C1(c2ccc(Cl)cc2)CCC1", "note": "(centres undefined) [SIBUTRAMINE]", "Inhibition": 2.06}, {"smiles": "CC[C@]1(O)CC[C@H]2[C@@H]3CCC4=CCCC[C@@H]4[C@H]3CC[C@@]21C", "note": "[ETHYLESTRENOL]", "Inhibition": 4.07}, {"smiles": "CCC1(c2ccc(N)cc2)CCC(=O)NC1=O", "note": "(centres undefined) [AMINOGLUTETHIMIDE]", "Inhibition": 2.63}, {"smiles": "Cl.N=C(N)NC(=O)c1nc(Cl)c(N)nc1N.O.O", "note": "[AMILORIDE HYDROCHLORIDE]", "Inhibition": 4.98}]}]}
